From PubChem BioAssay (NCATS) come the findings set out here.

Values joined by “and” are separate entries in the source; they are usually repeats but may differ in a detail not shown here. Equal entries are not always repeated. Inconclusive results are not listed. The source holds several records for some structures; these can differ, active in one and inactive in another. A number with no mark means an inactive call. Active and inactive are the calls of the source. Calls come from the whole dose curve; as a rule, active = well fitted curve in the direction sought with a large enough effect; inconclusive = small, poorly fitted or top-dose-only effect, or another doubt; inactive = no such curve, though single readings can be large; an effect the other way counts as inactive or inconclusive. Where a SMILES comes first, the peptide text is derived from it. Bridges are numbered along the chain shown (N, C = ends). [ ]: non-standard residue; d: D form. The star is where a group is joined. X1 = CCC(C)C(N)C1=NC(C(=O)*)CS1; dOrn = NCCC[C@@H](N)C(=O)O

The subject of assay [1] is CRL-7250. Briefly: Cytotoxic Profiling of Annotated Libraries Using Quantitative High-Throughput Screening (AID 1296008). For max response: % is set by controls: 0 for no effect and ±100 for the full control effect. Note: nearly all actives have a fitted effect of over 60% in size. Note: potency is the fitted concentration of half-maximal effect. Particulars: Five cell lines viability, CellTiter-Glo ATP luminescence, 48-72 h; max response: active compounds read low. In short, it runs like this: (§1)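 Compounds were pin-transferred onto cells and incubated 48 or 72 hr at 37 degree Celsius, 95% humidity. CellTiter-Glo was added, plates sat 10 min at room temperature, then ATP-coupled luminescence was imaged as the viability read-out.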
(ATP-based viability assays read luminescence as a measure of living cells.)

Assay [2] relates to HEK293. Described as above. Particulars: Five cell lines viability, CellTiter-Glo ATP luminescence, 48-72 h; max response: active compounds read low. In short, it runs like this: as §1
Assay [3] deals with HaCat. Described as above. Particulars: Five cell lines viability, CellTiter-Glo ATP luminescence, 48-72 h; max response: active compounds read low. Put shortly: as §1
The subject of assay [4] is KB-3-1. The description is as above. Particulars: Five cell lines viability, CellTiter-Glo ATP luminescence, 48-72 h; max response: active compounds read low. In short, it runs like this: as §1
Assay [5] concerns C33A. The experiment in a line: Primary qHTS to identify gynecologic anti-cancer compounds using libraries of approved drugs and bioactive compounds (AID 1345084). Note: % is set by controls: 0 for no effect and ±100 for the full control effect; nearly all actives have a fitted effect of over 55% in size. Particulars: Gynecologic cancer cell panel viability, ATPlite luminescence, 48 h; series mostly up to 57.5 µM. Put shortly: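 ATP-based viability (ATPlite), 1,000 cells/well, 16 h pre-incubation, 48 h compound at 37 C, 5% CO2, 15 min RT before read.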

The test system of assay [6] is NIH3T3. The experiment in a line: Cytotoxic Profiling of Annotated Libraries Using Quantitative High-Throughput Screening (AID 1296008). For max response: % is set by controls: 0 for no effect and ±100 for the full control effect. Note: nearly all actives have a fitted effect of over 60% in size. Note: potency is the fitted concentration of half-maximal effect. Particulars: Five cell lines viability, CellTiter-Glo ATP luminescence, 48-72 h; max response: active compounds read low. Put shortly: as §1
Assay [7] relates to HACAT. The experiment in a line: qHTS assay to identify novel small-molecules to repurpose for Merkel cell carcinoma treatment (AID 1296009). Note: nearly all actives have a fitted effect of over 60% in size. Particulars: MCC and control cell lines, CellTiter-Glo viability, 72 h. In short, it runs like this:
(§2)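 Viability readout: ATP luminescence (CellTiter-Glo) after 72 hr drug exposure at 37 degree celsius. Dose-response format was 8 points for NPC and 11 points for MIPE; data normalized to in-plate controls.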

Assay [8] deals with HEK293T. The description is as above. Particulars: MCC and control cell lines, CellTiter-Glo viability, 72 h; series mostly up to 44.8 µM. Put shortly:
as §2

Assay [9] concerns NIH3T3. The assay is described as above. Particulars: MCC and control cell lines, CellTiter-Glo viability, 72 h; at 44.8 µM (top of the series) unless noted. In short, it runs like this: as §2
Setting [10] is: at 44.8 µM (top of the series) unless noted.

For `CC(C)Nc1cc(-c2c[nH]c(C(=O)N[C@H](CO)c3cccc(Cl)c3)c2)c(Cl)cn1`, the max response is -4.72% in [1], -74.1% in [2] and -26.9% in [4]. In addition, the Potency in assay [2] was 26.3 µM (active); in assay [3], 2.59 µM (active) and 14.8 µM (active). For the same compound, the Potency result in assay [5] was “inactive”.

Take `COc1cc(N2CCC(O)CC2)ccc1Nc1cc(Nc2ccccc2S(=O)(=O)C(C)C)c2cc[nH]c2n1`: the Potency in assay [1] was 33.1 µM (active); in assay [2], 12.8 µM (active) and 11.7 µM (active); in assay [3] it was 8.31 µM (active); in assay [4], 14.3 µM (active); in assay [6] it was 4.67 µM (active). For the same compound, in assay [1], the max response was -7.16%. Also, in assay [5], the Potency entry was “inactive”.

In the case of `CC(C)(O)CNc1nc(Nc2ccnc(C(F)(F)F)c2)nc(-c2cccc(C(F)(F)F)n2)n1`, the max response in assay [1] is -2.34% and 1.41%; in assay [4], 4.85%; in assay [6] it was 3.44% and -5.61%. The Potency in assay [2] was 14.8 µM (active). Further, the outcome in assay [3], in assay [7] (at 17.4 µM (top of the series)) and in assay [7] (at 44.8 µM (top of the series)) was inactive. Also, the Potency entry in assay [5] was “inactive”.

In the case of `CCOc1ccc(-c2ccc(Cn3c(CC(C)(C)C(=O)O)c(SC(C)(C)C)c4cc(OCc5ccc(C)cn5)ccc43)cc2)cn1`, the max response was -21.1% and -6.16% in assay [1]; -15.3% in assay [2]; -15.9% and -11.2% in assay [3]; -5.24% in assay [4]; -6.34% in assay [6]. The compound was classed as inactive in assay [2] and in assay [4]. Also, the Potency result in [8] and in [5] was “inactive” each time.

Take `NC1CCC(N[C@@H]2C[C@H]2c2ccccc2)CC1` (stereo not given in full): the max response is 1.1% in [1]; -15.5% and -3.29% in [2]; -1.71% in [3]; 3.03% in assay [6]. Besides, the compound was called inactive in assay [1], in assay [3], in [4], in assay [6], in [7] (setting [10]) and in [9]. In assay [5], the Potency entry was “inactive”.

`O=C(NC[C@H](O)CN1CCc2ccccc2C1)c1cc(NC2COC2)ncn1`: the max response in assay [1] was -6.51% and -13.6%; in assay [2], -6.86%; in assay [3], -0.448%; in [6], -2.53%. Also, the result in [4], in assay [6] and in assay [9] was inactive. Moreover, the Potency result in [5] was “inactive”.

Consider `C=C[C@H]1[C@H](O[C@@H]2O[C@H](CO[C@@H]3OC[C@](O)(CO)[C@H]3O)[C@@H](O)[C@H](O)[C@H]2O)OC=C2C(=O)OCC[C@H]21`, for which the compound was classed as inactive in assay [1], in assay [2], in assay [3], in assay [4] and in assay [6]. Further, the outcome in assay [7] (setting [10]) and in [9] was “inactive [at 17.4 µM]” throughout. The Potency result in assay [8] and in assay [5] was “inactive” throughout.

Regarding `N#Cc1ccnc(N2C(=O)CC[C@H]2C(=O)N(c2cncc(F)c2)[C@H](C(=O)NC2CC(F)(F)C2)c2ccccc2Cl)c1`, the max response in assay [1] is -10.6%; in assay [2], -9.11%; in assay [3], -27%; in assay [4], 1.75%; in [6], -4.58%. For the same compound, the results for the Potency in [2] and in assay [3] were 3.31 µM (active) and 23.4 µM (active), respectively. For the same compound, the Potency result in assay [5] was “inactive”.

As for `CC1C(=O)CC2C3C(O)CC(C(=O)O)C12CC3(C)C` (stereo not given), the call in assay [1], in assay [2], in assay [3], in assay [6], in assay [7] (setting [10]) and in [9] was inactive. In addition, the max response in [4] was 3.18%. Further, the Potency entry in assay [8] and in assay [5] was “inactive” in each case.

In the case of `O=C(C1CC1)N1CC[C@@H](Cc2n[nH]c(=O)n2-c2ccc(-c3ccc4occc4c3)cc2)C1`, the max response in [1] is -4.78% and -21.6%; in assay [3], -2.96%; in [6], -10.7%. Further, the compound was called inactive in assay [2], in [3] and in assay [4]. In addition, in assay [7] (setting [10]), the outcome is “inactive [at 17.4 µM]”. Moreover, the Potency entry in [8] and in [5] was “inactive” each time.

Consider `C#C[C@]1(O)CC[C@H]2[C@@H]3CCC4=C/C(=N/O)CC[C@@H]4[C@H]3CC[C@@]21CC`, for which the max response in assay [1] is 4.4%; in assay [2], -0.147%; in [3] it was -21.3%; in assay [4], -19.2% and -21.5%. The result in assay [6] was inactive.

With `CO[C@@H]1COCC[C@@H]1N[C@@H]1CC[C@@](C(=O)N2CCc3ncc(C(F)(F)F)cc3C2)(C(C)C)C1`, the compound was called inactive in [1], in [2], in [3], in assay [4], in assay [7] (at 17.4 µM (top of the series)) and in assay [7] (at 44.8 µM (top of the series)). Besides, the max response in [6] was -6.53%. The Potency result in assay [8] and in assay [5] was “inactive” in each case.

`CCC(C)C(N)C1=NC(C(=O)N[C@@H](CC(C)C)C(=O)N[C@H](CCC(=O)O)C(=O)N[C@H](C(=O)N[C@H]2CCCCNC(=O)[C@H](CC(N)=O)NC(=O)[C@@H](CC(=O)O)NC(=O)[C@H](Cc3cnc[nH]3)NC(=O)[C@@H](Cc3ccccc3)NC(=O)[C@H]([C@@H](C)CC)NC(=O)[C@@H](CCCN)NC2=O)[C@@H](C)CC)CS1` (stereo not given in full) (X1-L[dE]IK[dOrn]I[dF]H[dD]N; lactam 4-C): the max response in assay [1] is 2.99% and -28%; in [2], -1.63% and -10.3%; in [4], 8.49%; in assay [6], 2.78%. In addition, the outcome in [3] and in assay [4] was inactive. For the same compound, in [7] (setting [10]), the outcome was “inactive [at 17.4 µM]”. Further, in [5], the Potency result is “inactive”.

In the case of `NCc1ccc(OCCCc2sc(-c3ccc4c(c3)/C(=N/Nc3nc5ccccc5s3)CCC4)nc2C(=O)O)cc1`, the max response is -14.2% in [1], 0.629% in assay [3], -25.7% in assay [4] and -6.71% in [6]. The Potency in [2] is 2.95 µM (active); in [3], 3.71 µM (active). In addition, in [5], the Potency entry is “inactive”.

Turning to `NS(=O)(=O)OC[C@@H]1C[C@@H](n2ccc3c(N[C@H]4CCc5ccccc54)ncnc32)C[C@@H]1O`, the Potency is 1.3 µM (active) and 651 nM (active) in assay [1]; 291 nM (active) and 366 nM (active) in [2]; 5.17 µM (active) in [3].

For `Cc1nn(C)c2c1C(c1ccc(C(F)(F)F)cc1)C(C#N)=C(N)O2` (stereo not given), the max response was 4.37% in [1]; -4.39% and 2.32% in assay [2]; -6.13% and -14.3% in assay [3]; 9.42% in assay [4]; 1.84% in [6]. Moreover, the compound was called inactive in [1], in assay [6] and in assay [9]. Besides, the Potency entry in [5] is “inactive”.
